Results as given in the supplement of paper PMC4840960.

Tested on: E18 rat cortical neuron-glia co-culture
Assay: myelination (MBP fiber length per Olig2+ nucleus), % of 1 µM DAPT response (DMSO = 0) (% of DAPT); higher = more myelination, active = 50 or more
Details: 5 µM; treatment time: 8 days (DIV5-DIV13)
Outline: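 Rat cortical co-cultures from E18 tissue were dissociated with papain and plated at 20,000 cells/well on 96-well plates coated with poly-d-lysine/laminin. From DIV5 to DIV13, library compounds were added at 1 or 5 µM in myelination medium. After fixation in 4 % paraformaldehyde, cultures were immunostained for MBP and Olig2 and counterstained with DAPI, and four 10X fields were analysed in each of duplicate wells. The myelination value is the length of continuous straight MBP fibers per Olig2+ nucleus, normalised so that 0.1 % DMSO is 0 and a 1 µM positive control is 100.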

myelination, inactive:
CC(C)NCC(O)COc1cccc2ccccc12 (centres undefined) [Propranolol] 1.55
CC(=O)NC[C@H]1CN(c2ccc(N3CCOCC3)c(F)c2)C(=O)O1 [linezolid] 0.414
O=C1Nc2ccccc2/C1=C1/Nc2ccccc2C1=O [Indirubin] -14.5
C#C[C@]1(O)CC[C@H]2[C@@H]3CCC4=CC(=O)CC[C@@H]4[C@H]3CC[C@@]21C [Norethindrone] -10.7
Brc1c(NC2=NCCN2)ccc2nccnc12 [Brimonidine] -32
Cn1nnc2c(C(N)=O)ncn2c1=O [Temozolomide] -12.8
Cc1ccc(-c2cc(C(F)(F)F)nn2-c2ccc(S(N)(=O)=O)cc2)cc1 [Celecoxib] -0.0582
C[C@@H]1C[C@H]2[C@@H]3CCC4=CC(=O)C=C[C@]4(C)[C@@]3(F)[C@@H](O)C[C@]2(C)[C@H]1C(=O)CO [Desoximetasone] -8.43
CC(=O)OCC(=O)[C@@]1(O)CC[C@H]2[C@@H]3CCC4=CC(=O)CC[C@]4(C)[C@H]3C(=O)C[C@@]21C [Cortisone acetate] -20.1
CCOC(=O)c1ccc(OC(=O)CCCCCNC(=N)N)cc1 [Gabexate] -14.2
CN(C)[C@@H]1C(O)=C(C(N)=O)C(=O)[C@@]2(O)C(O)=C3C(=O)c4c(O)cccc4C[C@H]3C[C@@H]12 [Sancycline] -15
CCN(CC)CCNC(=O)c1cc(Cl)c(N)cc1OC [Metoclopramide] -2.72
COc1cc2nc(N(C)CCCNC(=O)C3CCCO3)nc(N)c2cc1OC (centres undefined) [Alfuzosin] -36.4
CN(C)CCC(c1ccc(Cl)cc1)c1ccccn1 (centres undefined) [Chlorpheniramine] -17.7
OC(CCN1CCCCC1)(c1ccccc1)C1CCCCC1 (centres undefined) [Trihexyphenidyl] -15.2
CNC(=N)NCCC[C@H](N)C(=O)O -9.76
O=C(NCCO[N+](=O)[O-])c1cccnc1 [Nicorandil] -1.77
CN(C)CCOC(c1ccccc1)c1ccccc1 [Diphenhydramine] -17.4
O=C1CN(/N=C/c2ccc([N+](=O)[O-])o2)C(=O)N1 [Nitrofurantoin] 44
CN(C)CC/C=C1/c2ccccc2COc2ccc(CC(=O)O)cc21 [Olopatadine] -5.94
CCCC1O[C@@H]2C[C@H]3[C@@H]4CCC5=CC(=O)C=C[C@]5(C)[C@H]4[C@@H](O)C[C@]3(C)[C@]2(C(=O)CO)O1 (some centres undefined) [Budesonide] -18.8
CN(C)CCN(Cc1ccccc1)c1ccccn1 [Tripelennamine] -33.5
Nc1ccn([C@H]2CC[C@@H](CO)O2)c(=O)n1 [Zalcitabine] -7.3
CC(C)c1nc(CN(C)C(=O)N[C@H](C(=O)N[C@@H](Cc2ccccc2)C[C@H](O)[C@H](Cc2ccccc2)NC(=O)OCc2cncs2)C(C)C)cs1 [Ritonavir] -13.2
C[C@@](Cc1ccc(O)c(O)c1)(NN)C(=O)O [Carbidopa] -7.64
CCc1c(C)[nH]c2c1C(=O)C(CN1CCOCC1)CC2 (centres undefined) [Molindone] -25.8
CC(C)NCC(O)COc1ccc(CC(N)=O)cc1 (centres undefined) [Atenolol] 7.87
CC(CN1c2ccccc2Sc2ccccc21)N(C)C (centres undefined) [Promethazine] -4.26
O=C1C(CC[S+]([O-])c2ccccc2)C(=O)N(c2ccccc2)N1c1ccccc1 (centres undefined) [Sulfinpyrazone] -7.44
C[C@]12CC[C@@H]3c4ccc(O)cc4CC[C@H]3[C@@H]1CC[C@@H]2O [Estradiol] -35.3
CC(C)(S)[C@@H](N)C(=O)O [Penicillamine] -5.65
C=CC1=C(C(=O)O)N2C(=O)[C@@H](NC(=O)/C(=N\O)c3csc(N)n3)[C@H]2SC1 [Cefdinir] -0.0683
CC1(C)O[C@@H]2C[C@H]3[C@@H]4C[C@H](F)C5=CC(=O)C=C[C@]5(C)[C@@]4(F)[C@@H](O)C[C@]3(C)[C@]2(C(=O)CO)O1 [Fluocinolone Acetonide] 6.47
CC(C)(C)NCC(O)c1ccc(O)c(CO)c1 (centres undefined) [Albuterol] -17.3
CC[C@H](C)C(=O)O[C@H]1C[C@@H](C)C=C2C=C[C@H](C)[C@H](CC[C@@H]3C[C@@H](O)CC(=O)O3)[C@H]21 [Lovastatin] 1.23
Nc1c2c(nc3ccccc13)CCCC2 [Tacrine] -14.9
CC(=O)Nc1ccc(CC(=O)O)cc1 [Actarit] -10.1
NS(=O)(=O)c1cc2c(cc1C(F)(F)F)NC(Cc1ccccc1)NS2(=O)=O (centres undefined) [Bendroflumethiazide] -27.7

myelination, 159:
C#C[C@]1(O)CC[C@H]2[C@@H]3CCc4cc(O)ccc4[C@H]3CC[C@@]21C [Ethinyl Estradiol]
